Data published in PubChem BioAssay AID1035 (National Center for Advancing Translational Sciences (NCATS), 2008).
A number with no mark means an inactive call. No rule for the calls is given here.

Assay: HDAC Secondary Assay for qHTS Assay for Epigenetic Modulators
Conditions: HeLa nuclear extract HDAC activity, fluorogenic substrate, 20 min; at 48 µM; stronger effect = lower value
Source text: NIH Molecular Libraries Screening Centers Network [MLSCN] NIH Chemical Genomics Center [NCGC] MLSCN Grant: 1 X01 MH079860-01 Assay Provider: Elisabeth D. Martinez, University of Texas SW Medical Center NCGC Assay Overview: This secondary assay characterizes selected actives identified in the qHTS of the Locus Derepression (LDR) assay (PubChem AID 597). The LDR assay detects the derepression of a GFP reporter that is stably integrated in a region of the genome of murine c127i mammary cells that is presumably silenced. Compounds that cause derepression of the locus to express GFP are identified by enumerating GFP positive cells using a laser-scanning microplate cytometer. […]
NCGC Assay Protocol Summary HeLa nuclear extracts and acetylated profluorescent substrate were incubated with vehicle, 0.5 uM TSA, or 48 uM indicated LDR compound for 20 min at ambient temperature and fluorescence was measured. Background-subtracted activity was expressed as a percent of uninhibited extract. […] For further details, see R.L. Johnson, W. Huang, A. Jadhav, C.P. Austin, J. Inglese, E.D. Martinez, A Quantitative High-Throughput Screen Identifies Potential Epigenetic Modulators of Gene Expression, Analytical Biochemistry (2007), doi: 10.1016/j.ab.2007.12.028

For `CN1CSC(=S)N(C)C1`, which remaining HDAC activity is on record?
Its remaining HDAC activity is 102%.
